# Data published in ChEMBL document CHEMBL5606458, “ASAP - ZIKV NS2B-NS3 protease fluorescence single point” (2024).
# Out of some 2,700 compounds screened, about 160 (5.9%) showed an effect of 50% or more. The full list was thinned out, with strong results kept by preference.
# Biological target: Nonstructural protein 3 (Zika virus) (UniProt A0A024AXB9)
# [1] = PRVABC59, Concentration 198.0 uM, Number of replicates 2.0, Standard deviation 0.06482927085509294 %
# Nonstructural protein 3 (Zika virus), sequence (A0A024AXB9 as listed by the source): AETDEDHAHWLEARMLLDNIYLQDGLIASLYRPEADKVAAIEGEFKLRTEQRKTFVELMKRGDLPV
structure (smiles),measurement,setting,value
OC1CCN(Cc2c[nH]c3ccccc23)CC1,inhibition,"PRVABC59, Concentration 49.5 uM, Number of replicates 2.0, Standard deviation 2.7698787458435845 %",5.44%
same,inhibition,"PRVABC59, Concentration 99.01 uM, Number of replicates 2.0, Standard deviation 2.6829105784026894 %",11.6%
same,inhibition,"PRVABC59, Concentration 198.0 uM, Number of replicates 2.0, Standard deviation 2.633683059341965 %",21.9%
O=C(O)c1ccc(C2CCN(Cc3c[nH]c4ccccc34)CC2)cc1,inhibition,"PRVABC59, Concentration 49.5 uM, Number of replicates 2.0, Standard deviation 0.6949576992221913 %",10.8%
same,inhibition,"PRVABC59, Concentration 99.01 uM, Number of replicates 2.0, Standard deviation 0.3163616627681085 %",22.8%
same,inhibition,"PRVABC59, Concentration 198.0 uM, Number of replicates 2.0, Standard deviation 0.22041520507002849 %",37.7%
c1ccc2c(CN3CCCCC3)c[nH]c2c1,inhibition,"PRVABC59, Concentration 49.5 uM, Number of replicates 2.0, Standard deviation 0.27567478108963184 %",10.6%
same,inhibition,"PRVABC59, Concentration 99.01 uM, Number of replicates 2.0, Standard deviation 0.4102311237715717 %",22.8%
same,inhibition,"PRVABC59, Concentration 198.0 uM, Number of replicates 2.0, Standard deviation 0.3445953308233743 %",38%
O=C1NCc2ccccc2C12CCNCC2,inhibition,"PRVABC59, Concentration 49.5 uM, Number of replicates 2.0, Standard deviation 1.3304043012280913 %",0.782%
same,inhibition,"PRVABC59, Concentration 99.01 uM, Number of replicates 2.0, Standard deviation 0.8986974193851874 %",2.65%
same,inhibition,"PRVABC59, Concentration 198.0 uM, Number of replicates 2.0, Standard deviation 5.074631109254522 %",2.34%
CCn1ccnc(N2CC[C@H](C(C)(C)C)C2)c1=O,inhibition,"PRVABC59, Concentration 49.5 uM, Number of replicates 2.0, Standard deviation 2.222905543826298 %",4.07%
same,inhibition,"PRVABC59, Concentration 99.01 uM, Number of replicates 2.0, Standard deviation 1.7617429882024038 %",10.1%
same,inhibition,"PRVABC59, Concentration 198.0 uM, Number of replicates 2.0, Standard deviation 1.0233659428190776 %",20.1%
COC[C@@H](C)CN1CC[C@H](c2c[nH]c3ccccc23)C1,inhibition,"PRVABC59, Concentration 49.5 uM, Number of replicates 2.0, Standard deviation 1.4380791310486918 %",4.02%
same,inhibition,"PRVABC59, Concentration 99.01 uM, Number of replicates 2.0, Standard deviation 1.4278249713933853 %",8.28%
same,inhibition,"PRVABC59, Concentration 198.0 uM, Number of replicates 2.0, Standard deviation 1.555996909462895 %",14.7%
c1ccc2c(CN3CCC(c4ccn[nH]4)CC3)c[nH]c2c1,inhibition,"PRVABC59, Concentration 49.5 uM, Number of replicates 2.0, Standard deviation 1.3620998271263447 %",41.5%
same,inhibition,"PRVABC59, Concentration 99.01 uM, Number of replicates 2.0, Standard deviation 0.5632518321987402 %",58.4%
same,inhibition,"PRVABC59, Concentration 198.0 uM, Number of replicates 2.0, Standard deviation 0.6599886276000965 %",73.5%
c1ccc2c(CN3CCC(c4cnco4)CC3)c[nH]c2c1,inhibition,"PRVABC59, Concentration 49.5 uM, Number of replicates 2.0, Standard deviation 0.1050178081967768 %",41.5%
same,inhibition,"PRVABC59, Concentration 99.01 uM, Number of replicates 2.0, Standard deviation 0.24613759530362114 %",59.4%
same,inhibition,"PRVABC59, Concentration 198.0 uM, Number of replicates 2.0, Standard deviation 0.2970051325336013 %",74.9%
c1cnc(C2CCN(Cc3c[nH]c4ccccc34)CC2)nc1,inhibition,"PRVABC59, Concentration 49.5 uM, Number of replicates 2.0, Standard deviation 0.6038611636759568 %",44.9%
same,inhibition,"PRVABC59, Concentration 99.01 uM, Number of replicates 2.0, Standard deviation 0.27239407040154384 %",62.7%
same,inhibition,"PRVABC59, Concentration 198.0 uM, Number of replicates 2.0, Standard deviation 0.2641885847586549 %",77.4%
COc1cccc(C2CCN(Cc3c[nH]c4ccccc34)CC2)c1,inhibition,"PRVABC59, Concentration 49.5 uM, Number of replicates 2.0, Standard deviation 0.042125269324456455 %",39.6%
same,inhibition,"PRVABC59, Concentration 99.01 uM, Number of replicates 2.0, Standard deviation 0.10921765735719036 %",56.3%
same,inhibition,"PRVABC59, Concentration 198.0 uM, Number of replicates 2.0, Standard deviation 0.2075162463769664 %",67.5%
CCc1cc(C)nc(C2CCN(Cc3c[nH]c4ccccc34)CC2)n1,inhibition,"PRVABC59, Concentration 49.5 uM, Number of replicates 2.0, Standard deviation 0.9221110052573533 %",41.8%
same,inhibition,"PRVABC59, Concentration 99.01 uM, Number of replicates 2.0, Standard deviation 1.5508934318704077 %",59.5%
same,inhibition,"PRVABC59, Concentration 198.0 uM, Number of replicates 2.0, Standard deviation 1.118702788500296 %",75.2%
N#CC1(c2ccccc2)CCN(Cc2c[nH]c3ccccc23)CC1,inhibition,"PRVABC59, Concentration 49.5 uM, Number of replicates 2.0, Standard deviation 0.4200874171769353 %",32%
same,inhibition,"PRVABC59, Concentration 99.01 uM, Number of replicates 2.0, Standard deviation 0.32673315924966934 %",34.4%
same,inhibition,[1],32.8%
c1ccc(COC2CCN(Cc3c[nH]c4ccccc34)CC2)cc1,inhibition,"PRVABC59, Concentration 49.5 uM, Number of replicates 2.0, Standard deviation 2.313702836748105 %",23.5%
same,inhibition,"PRVABC59, Concentration 99.01 uM, Number of replicates 2.0, Standard deviation 1.2274106375778986 %",39.6%
same,inhibition,"PRVABC59, Concentration 198.0 uM, Number of replicates 2.0, Standard deviation 0.262548566589399 %",58.3%
Cn1nccc1C1CCN(Cc2c[nH]c3ccccc23)CC1,inhibition,"PRVABC59, Concentration 49.5 uM, Number of replicates 2.0, Standard deviation 1.4229504354820093 %",24.6%
same,inhibition,"PRVABC59, Concentration 99.01 uM, Number of replicates 2.0, Standard deviation 1.2388422115932054 %",38.2%
same,inhibition,"PRVABC59, Concentration 198.0 uM, Number of replicates 2.0, Standard deviation 1.0765748217775348 %",55.9%
c1cncc(C2CCN(Cc3c[nH]c4ccccc34)CC2)c1,inhibition,"PRVABC59, Concentration 49.5 uM, Number of replicates 2.0, Standard deviation 0.34229175267116285 %",61.9%
same,inhibition,"PRVABC59, Concentration 99.01 uM, Number of replicates 2.0, Standard deviation 0.300803069346615 %",77.1%
same,inhibition,[1],87.7%
OC1(c2ccccc2)CCN(Cc2c[nH]c3ccccc23)CC1,inhibition,"PRVABC59, Concentration 49.5 uM, Number of replicates 2.0, Standard deviation 0.6104232594017089 %",13%
same,inhibition,"PRVABC59, Concentration 99.01 uM, Number of replicates 2.0, Standard deviation 0.9927585642556782 %",22.8%
same,inhibition,"PRVABC59, Concentration 198.0 uM, Number of replicates 2.0, Standard deviation 2.2070409642846154 %",34.8%
c1ccc2c(CN3CCC(c4cscn4)CC3)c[nH]c2c1,inhibition,"PRVABC59, Concentration 49.5 uM, Number of replicates 2.0, Standard deviation 0.07712401232790286 %",65.8%
same,inhibition,"PRVABC59, Concentration 99.01 uM, Number of replicates 2.0, Standard deviation 0.031176529605690447 %",79.9%
same,inhibition,"PRVABC59, Concentration 198.0 uM, Number of replicates 2.0, Standard deviation 0.07383858119278165 %",89.2%
FC(F)(F)c1ccccc1C1CCN(Cc2c[nH]c3ccccc23)CC1,inhibition,"PRVABC59, Concentration 49.5 uM, Number of replicates 2.0, Standard deviation 0.039004379485921774 %",33%
same,inhibition,"PRVABC59, Concentration 99.01 uM, Number of replicates 2.0, Standard deviation 0.833177783151486 %",38.2%
same,inhibition,"PRVABC59, Concentration 198.0 uM, Number of replicates 2.0, Standard deviation 1.0547312903060968 %",41.8%
c1cc(C2CCN(Cc3c[nH]c4ccccc34)CC2)c2ccncc2c1,inhibition,"PRVABC59, Concentration 49.5 uM, Number of replicates 2.0, Standard deviation 0.9049501572428696 %",65.6%
same,inhibition,"PRVABC59, Concentration 99.01 uM, Number of replicates 2.0, Standard deviation 0.6350269036884285 %",80.3%
same,inhibition,"PRVABC59, Concentration 198.0 uM, Number of replicates 2.0, Standard deviation 0.1685064720944352 %",90%
C#CCn1ccnc(N2CC[C@H](CO)C2)c1=O,inhibition,"PRVABC59, Concentration 49.5 uM, Number of replicates 2.0, Standard deviation 1.0450300973032534 %",12.1%
same,inhibition,"PRVABC59, Concentration 99.01 uM, Number of replicates 2.0, Standard deviation 3.6329706761941627 %",19.8%
same,inhibition,"PRVABC59, Concentration 198.0 uM, Number of replicates 2.0, Standard deviation 1.3173095282768474 %",33.5%
CCCC[C@H](NC(=O)OC(C)(C)C)C(=O)N[C@H](C(=O)NCc1ccc(C(N)=O)cc1)c1ccc(OCc2ccccc2)cc1,inhibition,"PRVABC59, Concentration 49.5 uM, Number of replicates 2.0, Standard deviation 0.2512152790248196 %",-3.29%
same,inhibition,"PRVABC59, Concentration 99.01 uM, Number of replicates 2.0, Standard deviation 1.1330320426444238 %",4.53%
same,inhibition,"PRVABC59, Concentration 198.0 uM, Number of replicates 2.0, Standard deviation 0.18969183837952716 %",69.4%
CCCC[C@@H](NC(=O)OC(C)(C)C)C(=O)N[C@@H](C(=O)NCc1ccc(CN)cc1)c1ccc(OCc2ccccc2)cc1,inhibition,"PRVABC59, Concentration 49.5 uM, Number of replicates 2.0, Standard deviation 0.1534981479270999 %",98.5%
same,inhibition,"PRVABC59, Concentration 99.01 uM, Number of replicates 2.0, Standard deviation 0.024832248793042588 %",99.6%
same,inhibition,"PRVABC59, Concentration 198.0 uM, Number of replicates 2.0, Standard deviation 0.14898809796164614 %",99%
CCn1ccnc(N2CC[C@H](c3cccnc3)C2)c1=O,inhibition,"PRVABC59, Concentration 49.5 uM, Number of replicates 2.0, Standard deviation 0.6295639977718405 %",11.1%
same,inhibition,"PRVABC59, Concentration 99.01 uM, Number of replicates 2.0, Standard deviation 0.9611868657983497 %",17.2%
same,inhibition,"PRVABC59, Concentration 198.0 uM, Number of replicates 2.0, Standard deviation 2.077820749798943 %",29.9%
O[C@@H]1CNC[C@H]1c1c[nH]c2ccccc12,inhibition,"PRVABC59, Concentration 49.5 uM, Number of replicates 2.0, Standard deviation 0.0908773719339778 %",4.36%
same,inhibition,"PRVABC59, Concentration 99.01 uM, Number of replicates 2.0, Standard deviation 0.868383551474818 %",12%
same,inhibition,"PRVABC59, Concentration 198.0 uM, Number of replicates 2.0, Standard deviation 1.0703330421004655 %",25.3%
CCn1ccnc(N2CC[C@H](C#N)C2)c1=O,inhibition,"PRVABC59, Concentration 50.0 uM, Number of replicates 1.0",9.92%
same,inhibition,"PRVABC59, Concentration 100.0 uM, Number of replicates 2.0, Standard deviation 3.4431722905816002 %",15.4%
same,inhibition,"PRVABC59, Concentration 200.0 uM, Number of replicates 3.0, Standard deviation 5.353488841443075 %",26.6%
CCn1ccnc(N2CC[C@@H](CC#N)C2)c1=O,inhibition,"PRVABC59, Concentration 49.5 uM, Number of replicates 2.0, Standard deviation 4.2825905047110036 %",7.54%
same,inhibition,"PRVABC59, Concentration 99.01 uM, Number of replicates 2.0, Standard deviation 3.0053265516656906 %",14.9%
same,inhibition,"PRVABC59, Concentration 198.0 uM, Number of replicates 2.0, Standard deviation 1.5959318913639373 %",26%
